In the OligoGym collection:
Further: reference of the scale not given here.

The sequences below were run against HNRNPL (assay: pooled miR-30 sensor sort-seq; sequence = guide strand). Settings: shRNA.
TCTTGAACACATTCAAGCGTGT gave a sensor-assay potency score (higher = more potent) of 0.0553.
In the case of TTAAAAGTGAAGGTTAATCTTG, the sensor-assay potency score (higher = more potent) is reported as -0.688.
TTAAGGTTAAGTAAGCCTCTAC was tested, and the sensor-assay potency score (higher = more potent) was 0.152.
With TTGTGTAGTCCCAAGTATCCTG the sensor-assay potency score (higher = more potent) was 0.0698.
Sequence TAAAAGTGAAGGTTAATCTTGG has a sensor-assay potency score (higher = more potent) of 0.553.
Sequence ATAGTGTAAAGAACATCCGTGG has a sensor-assay potency score (higher = more potent) of -0.231.
TTCTTGAACACATTCAAGCGTG gave a sensor-assay potency score (higher = more potent) of -0.271.
With TACAGCGTAGCCATCAGCCATC the sensor-assay potency score (higher = more potent) was -1.38.

Each sequence was assayed against HNRNPU in the same assay as above. Settings: shRNA.
Work on TTCATCTCAAAACACACTTTGC yielded a sensor-assay potency score (higher = more potent) of -0.868.
TTGAGTAACTACCACGGCCAGG gave a sensor-assay potency score (higher = more potent) of -1.38.
For TTTCATCAAACTTTTCTCCATA, the sensor-assay potency score (higher = more potent) was -0.817.
Work on AACTACAACAGCTTTTCGCTGG yielded a sensor-assay potency score (higher = more potent) of 0.276.
In the case of TTGCTTATAGTCTTCATCTTTT, the sensor-assay potency score (higher = more potent) is reported as -0.867.
TATTGCTTTTCTTTGAGCCAGT showed a sensor-assay potency score (higher = more potent) of -0.865.
TTCTTCCTTATATTGCTCCAAG was tested, and the sensor-assay potency score (higher = more potent) was -1.21.
In the case of TTATCCATAATAGTATTTGTGC, the sensor-assay potency score (higher = more potent) is reported as -0.391.
With TTTGCTTCTTAAAACCTGCCAC the sensor-assay potency score (higher = more potent) was 0.467.
For TAAAATTTCGCTTCTTTCGGGC, the sensor-assay potency score (higher = more potent) was 0.159.
In the case of TTCTTCTTCAACAGGTGGCTGA, the sensor-assay potency score (higher = more potent) is reported as -0.158.
